Screening results (PubChem)
Only some compounds are listed: those with a hit (about 1.2% of all), similar ones and a draw of the others.
Platelet DG rel: modulates dense granule release in human platelets. 300,000 compounds, 0.22% hits. inhibition, %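 (compounds screened at 7.5 µM in platelet-rich plasma)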. human platelet-rich plasma, SFLLRN dense granule ATP release, luminescence;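 active = mean replicate score, as percent of positive control, at or above 50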
Yeast superoxide: yeast age-related superoxide inhibition as caloric restriction mimetic; superoxide response (% of plate mean), % at 10 µM; 330,000 compounds, 0.18% hits; S. cerevisiae aged cells, superoxide DHE fluorescence; stronger effect = lower value;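 active = superoxide response under a set limit, about three screen SD below normal, cut at about 65% in these data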;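 note: yeast aged for seven days with compound at 30 °C before DHE staining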
ABCB6 inh MLPCN: blocks the human ABCB6 transporter; AID 602162; K562-ABCB6 porphyrin accumulation, flow cytometry, 1 h; stronger effect = lower value; fluorescence ratio to DMSO, % at 10 µM; 360,000 compounds, 0.19% hits; Q9NP58;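 active = fluorescence ratio to DMSO below 75%, the collection mean minus 3 SD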;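 note: signal is porphyrin accumulated inside mitochondria; lower ratio means ABCB6 inhibition with less porphyrin fluorescence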
Target sequence (Q9NP58 whole entry, looked up): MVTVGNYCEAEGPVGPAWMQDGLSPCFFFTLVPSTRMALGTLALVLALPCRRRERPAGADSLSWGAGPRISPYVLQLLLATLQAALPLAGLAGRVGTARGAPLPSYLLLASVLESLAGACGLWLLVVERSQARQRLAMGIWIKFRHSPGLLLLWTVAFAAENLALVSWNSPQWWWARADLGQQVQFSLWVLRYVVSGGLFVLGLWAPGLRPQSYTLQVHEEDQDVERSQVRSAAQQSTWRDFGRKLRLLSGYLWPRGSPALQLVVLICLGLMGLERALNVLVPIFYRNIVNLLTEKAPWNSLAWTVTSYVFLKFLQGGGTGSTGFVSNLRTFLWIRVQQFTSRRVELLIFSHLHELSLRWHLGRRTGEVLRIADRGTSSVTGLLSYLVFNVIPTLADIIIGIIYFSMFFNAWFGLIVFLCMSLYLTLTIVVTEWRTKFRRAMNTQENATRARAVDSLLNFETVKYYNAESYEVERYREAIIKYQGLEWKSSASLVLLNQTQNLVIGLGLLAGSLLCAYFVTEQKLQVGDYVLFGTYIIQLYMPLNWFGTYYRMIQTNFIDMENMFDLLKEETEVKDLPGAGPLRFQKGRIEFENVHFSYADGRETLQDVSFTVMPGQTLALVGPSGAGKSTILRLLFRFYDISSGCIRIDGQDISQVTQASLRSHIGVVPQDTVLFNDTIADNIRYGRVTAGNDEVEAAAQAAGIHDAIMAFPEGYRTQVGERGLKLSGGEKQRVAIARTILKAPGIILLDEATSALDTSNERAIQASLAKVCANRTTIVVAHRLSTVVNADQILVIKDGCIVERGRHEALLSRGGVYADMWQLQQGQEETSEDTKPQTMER
VLA-4 inh: inhibition in a human VLA-4 binding assay; P13612; VLA-4 expressing cells, ligand binding flow cytometry; inhibition, % (about 7 µM as worked out from the volumes in the protocol); 330,000 compounds, 0.2% hits; AID 2557; in the data active = inhibition above about 50%
SKN-1 block: C. elegans SKN-1 inhibition; C. elegans VP596 Pgst-4::GFP/RFP ratio, acrylamide-induced, 24 h; inhibition, % at 21.8 µM; 360,000 compounds, 0.49% hits; AID 624304;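 active = interference check ratio from 0.5 to 1.5 plus GFP to RFP signal ratio inhibition reaching or exceeding a fixed threshold, cut at about 30% in these data, passing the limit was not always enough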
Each line names hits and unclear results; the compound was inactive in the other large screens.

COc1ccc(/C=N/Nc2nccnc2Cl)c(OC)c1	Platelet DG rel 54
CCCC(=O)N1CCN(c2ccc(NC(=O)c3cc4ccccc4o3)cc2)CC1	SKN-1 block 48 (no result: Platelet DG rel)
CC(C)N(C)c1ncnc2c1ncn2[C@H]1CN(Cc2cccs2)C[C@@H](CO)O1	none (no result: Platelet DG rel, Yeast superoxide, VLA-4 inh)
COC(=O)CN1C(=S)N(c2ccc(OC)cc2)C(=O)/C1=C/c1ccc(N2CCOCC2)cc1	SKN-1 block 37
CC1(C(=O)NS(=O)(=O)c2ccccc2Cl)CCN1C(=O)CCC1CCCC1 (stereo unspecified)	none (no result: Platelet DG rel, Yeast superoxide, VLA-4 inh)
Brc1ccc2nc(C3CCCCC3)c(CC3CCCCC3)n2c1	none (no result: Platelet DG rel, Yeast superoxide, VLA-4 inh)
COc1cc(NC(=O)c2ccc3c(c2)OCO3)c2ncccc2c1	none
O=c1c(-c2ccc(Br)cc2)coc2c(CN3CCOCC3)c(O)ccc12	SKN-1 block 35.2
Brc1ccc(-n2cnc(-c3ccccc3)c2)cc1	SKN-1 block 40 (no result: Platelet DG rel)
O=C1CSC(c2cn(-c3ccccc3)nc2-c2ccc3c(c2)OCCO3)N1CCN1CCOCC1 (stereo unspecified)	Platelet DG rel 55
COc1cc(C(c2sc3nc(C)nn3c2O)N2CCN(c3ccccc3)CC2)cc(OC)c1OC (stereo unspecified)	none
O=C(Nc1cccnc1)c1cc(-c2ccc3c(c2)OCO3)on1	SKN-1 block 38.9
O=C(CNC(=O)C1CC1)Nc1ccc(F)c(F)c1F	none (no result: Platelet DG rel)
CCc1nc2c(OCCOc3ccc(F)cc3)cccn2c1N(C)C(=O)c1ccc(OC)cc1	none (no result: Platelet DG rel, Yeast superoxide, VLA-4 inh)
CCOC(=O)c1ccc(NC(=O)[C@@H]2CCC(=O)N2C2OC(=O)c3c2ccc(OC)c3OC)cc1 (stereo partly specified)	none (no result: Platelet DG rel, Yeast superoxide, VLA-4 inh)
O=C(NC(=S)Nc1ccc(CN2CCCCC2)cc1)c1cc2ccccc2o1	SKN-1 block 73
COc1ccccc1NC(=O)CN1CCN(C2c3ccccc3-c3ccccc32)CC1	SKN-1 block 37
CCNC(=O)c1cccc(NC(=O)CN2C(=O)NC3(CCCCC3)C2=O)c1	none (no result: Platelet DG rel, Yeast superoxide, VLA-4 inh)
COc1cc(C(c2sc3nc(C)nn3c2O)N2CCOCC2)cc(OC)c1OC (stereo unspecified)	Platelet DG rel 67
Cc1ccc(F)cc1-c1cc2nc(NCCCN(C)C)n(C)c(=O)c2s1	none (no result: Platelet DG rel, Yeast superoxide, VLA-4 inh)
CC(C)=CCC[C@H](C)C[C@@H]1CC2=C(C(=O)OC(C)(C)O2)[C@@H](c2ccc(F)cc2)O1	none (no result: Platelet DG rel, Yeast superoxide, VLA-4 inh)
CCNC(=O)C1(C)CCCN1C(=O)c1cnc2ccccc2n1 (stereo unspecified)	none (no result: Platelet DG rel, Yeast superoxide, VLA-4 inh)
CC(=O)c1cccc(NC(=O)C2Cc3c(-c4cccc(C(C)=O)c4)ccnc3O2)c1 (stereo unspecified)	none (no result: Platelet DG rel, Yeast superoxide, VLA-4 inh)
Cc1nn(-c2ccccc2)c(C)c1/C=N/NC(=O)c1cc(C(C)(C)C)[nH]n1	none
CCOc1ccccc1Nc1cc2n(c(=O)n1)CCc1cc(OC)c(OC)cc1-2	Platelet DG rel 90
Cc1cc(Cl)cc(C)c1OCCCCN1CCOCC1	SKN-1 block 42.5
Oc1ccc(/C=N/Nc2nccnc2Cl)c(O)c1	Platelet DG rel 135
O=C1NC[C@H](CCCCN2C[C@H](Cc3ccccc3)N(CCc3ccccc3)C(=O)C2=O)N(CCC2CCCCC2)C1=O	none (no result: Platelet DG rel, Yeast superoxide, VLA-4 inh)
CC(C)OC(=O)c1ccc(NC(=O)c2ccccc2)cc1	none
CS(=O)(=O)N(CC(O)Cn1c2ccccc2c2ccccc21)c1ccccc1 (stereo unspecified)	none
CC(/C=N/N1CCN(c2ccccn2)CC1)=C\c1ccccc1	SKN-1 block 67
Cc1cc(Cl)ccc1OCC(=O)OCC(=O)Nc1ccc(F)c([N+](=O)[O-])c1	none (no result: Platelet DG rel)
O=C(CSc1ncn[nH]1)Nc1ccc(Cl)c(Cl)c1	SKN-1 block 44
O=C(O)C(Cc1ccccc1)NS(=O)(=O)c1ccc(Cl)cc1 (stereo unspecified)	none
CN1C(=O)C(N=Nc2ccc([N+](=O)[O-])cc2)SC1=S (stereo unspecified)	SKN-1 block 95.6 (no result: Platelet DG rel, Yeast superoxide, VLA-4 inh)
O=C(Nc1ccncc1)Nc1ccccc1Cl	none
Cc1cccc(/C(N)=N/OC(=O)c2cccc3ccccc23)c1	none
Cc1ccc(C2CC(=O)Oc3cc(O)ccc32)cc1 (stereo unspecified)	SKN-1 block 35
COc1ccc(C(c2sc3nc(C)nn3c2O)N2CCCCC2)cc1 (stereo unspecified)	Platelet DG rel 59
COc1ccc(NC(=O)c2c(-c3ccccc3Cl)noc2C)c(OC)c1	none
Brc1ccc(-c2cnc(-c3cccs3)o2)cc1	SKN-1 block 89.4
Cc1ccc(-c2c(C(=O)O)c(C(=O)O)c3n2CCC3)cc1	none
CCOC(=O)[C@]12CCCC=C1N(CCc1ccc(OC)c(OC)c1)C(=O)[C@H](CC(=O)N1CCCC1)C2	none (no result: Platelet DG rel, Yeast superoxide, ABCB6 inh MLPCN, VLA-4 inh)
COc1ccc(NC(=S)N2CCC(NC(=O)c3ccc(OC)cc3)CC2)cc1	ABCB6 inh MLPCN 74
